Data from PubChem BioAssay (NCI).
The panel holds about 83,000 compounds, 20% with a hit somewhere; the sample as a whole holds those more often.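 Interpretation: 100, growth as untreated; towards 0, rising growth inhibition; 0, no net growth; 0 to -100, cell death. Compounds scoring below 10 were considered active.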 A number with no mark means an inactive call. Activity calls are given as the source filed them.

Tests used:
Assay in all cases: NCI-60 one-dose screen, 48 h (100 = growth as untreated, 0 = no growth, -100 = all killed)
Conditions in all cases: 10 µM
HCT-15 colon = system: HCT-15 colon
HT29 colon = system: HT29 colon
SNB-75 CNS = system: SNB-75 CNS
SNB-19 CNS = system: SNB-19 CNS
U251 CNS = system: U251 CNS
PC-3 prostate = system: PC-3 prostate
SK-MEL-5 melanoma = system: SK-MEL-5 melanoma
UACC-62 melanoma = system: UACC-62 melanoma
LOX IMVI melanoma = system: LOX IMVI melanoma
SK-MEL-28 melanoma = system: SK-MEL-28 melanoma
SK-MEL-2 melanoma = system: SK-MEL-2 melanoma
EKVX NSCLC = system: EKVX NSCLC
SN12C renal = system: SN12C renal
UO-31 renal = system: UO-31 renal
TK-10 renal = system: TK-10 renal
ACHN renal = system: ACHN renal
CAKI-1 renal = system: CAKI-1 renal
A498 renal = system: A498 renal
CCRF-CEM leukemia = system: CCRF-CEM leukemia

SMILES | growth (HCT-15 colon) | growth (HT29 colon) | growth (SNB-75 CNS) | growth (SNB-19 CNS) | growth (U251 CNS) | growth (PC-3 prostate) | growth (SK-MEL-5 melanoma) | growth (UACC-62 melanoma) | growth (LOX IMVI melanoma) | growth (SK-MEL-28 melanoma) | growth (SK-MEL-2 melanoma) | growth (EKVX NSCLC) | growth (SN12C renal) | growth (UO-31 renal) | growth (TK-10 renal) | growth (ACHN renal) | growth (CAKI-1 renal) | growth (A498 renal) | growth (CCRF-CEM leukemia)
COc1ccc(-c2nc(S(=O)(=O)c3ccc(C)cc3)c(S(=O)(=O)CC(=O)N(C)Cc3ccccc3)o2)cc1 | -39.6% (active) | 8.42% (active) | 78.7% | 72.1% | 23.6% | 63.7% | 78.4% | 46.7% | -91.1% (active) | 64.8% | 51.1% | 84.6% | 47.4% | 34.8% | 56% | 6.56% (active) | 42.9% | 132% | -35.9% (active)
Cc1cc2c(c(O)c1Br)-c1ncoc1C(=O)[C@]1(C)CC[C@H](C(C)C)[C@H]21 | 7.31% (active) | 5.42% (active) | 59.6% | 45% | 26.7% | 9.6% (active) | -29.9% (active) | 33.1% | 35.6% | 46.6% | 4.52% (active) | 46.7% | 54.5% | 50.3% | 68.8% | 52.2% | 55.4% | 104% | 14.2%
C=C1CC[C@H](C(=C)C)[C@H]2C=C(C)C(=O)C3=C(C(=O)[C@@](C)(O)C3)[C@H]12 | -80.8% (active) | -37.6% (active) | -71% (active) | -90.9% (active) | -95.9% (active) | -73.2% (active) | -90.4% (active) | -53.5% (active) | -75.9% (active) | -89.2% (active) | -88.6% (active) | -78.5% (active) | -50.8% (active) | -99.8% (active) | -97% (active) | -98.3% (active) | -78.9% (active) | -93.2% (active) | -5.05% (active)
C=C(C)[C@@H]1CC[C@]2(C(=O)OC)CC[C@]3(C)[C@H](CC[C@@H]4[C@@]5(C)CC[C@H](N)C(C)(C)[C@@H]5CC[C@]43C)[C@@H]12 | -97.2% (active) | -70.6% (active) | -91.5% (active) | -99.3% (active) | -85.4% (active) | -28.2% (active) | -54.9% (active) | -97.9% (active) | -98.4% (active) | -100% (active) | -75.3% (active) | -95.7% (active) | -92.8% (active) | -100% (active) | -87.8% (active) | -100% (active) | -99.9% (active) | -91.6% (active) | -52.3% (active)
Cc1ccc(-c2nc3ccc(C(=O)N=Nc4c(O)[nH]c5ccc([N+](=O)[O-])cc45)cc3[nH]2)cc1 | 104% | 66.6% | 78.4% | 55.4% | 5.86% (active) | 60.8% | 89.3% | 85.6% | 54.9% | 60.4% | 101% | 101% | 48.8% | 81.7% | 107% | 97% | 95.9% | 116% | 61.2%
CC(=C(c1ccc(OCCN2CCCCCC2)cc1)c1ccc(OCCN2CCCCCC2)cc1)c1ccc(Cl)cc1 | -76% (active) | -94.8% (active) | -97.2% (active) | -99.2% (active) | -100% (active) | -83.3% (active) | -100% (active) | -98.3% (active) | -100% (active) | -98.5% (active) | -91.7% (active) | -89.3% (active) | -92.4% (active) | -100% (active) | -98% (active) | -100% (active) | -100% (active) | -90.9% (active) | 
COc1ccc(-c2nc(S(=O)(=O)c3ccc(C)cc3)c(S(C)(=O)=O)o2)cc1 | -72.6% (active) | -74.8% (active) | 43.6% | 65.5% | -90.3% (active) | 20.8% | 10.1% | -58.2% (active) | -89.1% (active) | -98.2% (active) | -62.4% (active) | 36.8% | -73.3% (active) | -100% (active) | -100% (active) | -100% (active) | -100% (active) | 116% | -50.5% (active)
Cc1ccc(NC(=O)c2ccc(-n3c(=O)[nH]c4ccccc4c3=O)cc2)cc1 | 88.7% | 104% | 50.5% | 68.4% | 91.9% | 96.1% | 90.9% | 82.4% | 85.1% | 102% | 97.8% | 84.8% | 69.4% | -16.8% (active) | 96.3% | 68.3% | 88.4% | 107% | 60.7%
Cc1ccc(-c2nc3ccc(C(=O)N=Nc4c(O)[nH]c5ccc(Br)cc45)cc3[nH]2)cc1 | 96.6% | 47.9% | 107% | 46.1% | -76% (active) | 62.6% | 84.1% | 98% | -27.8% (active) | 99.3% | 113% | 94.9% | 95.3% | 80.3% | 114% | 101% | 92.7% | 137% | 34.7%
CC(C)C(=O)Nc1ccc(C(=O)NC(=S)Nc2ccc(C(=O)O)cc2)cc1 | 99.7% | 111% | 79.1% | 97.8% | 104% | 101% | 93.8% | 91.5% | 101% | 102% | 105% | 96.6% | 96.3% | 88.4% | 101% | 104% | 99.3% | 122% | 107%
O=C(Cn1cc(CSc2nnc3oc4ccccc4n23)nn1)Nc1ccc(Br)cc1 | 82.5% | 103% | -24.5% (active) | 24.7% | 54.3% | 80% | 92.4% | 49.8% | 54.9% | 89.7% | 71.5% | 78.5% | 61.5% | 74.2% | 85.8% | 75.2% | 71.2% | 119% | 97.9%
COc1ccc(C(C)=C(c2ccc(OCCCN(C)C)cc2)c2ccc(OCCCN(C)C)cc2)cc1 | -72.7% (active) | -94.3% (active) | -95.3% (active) | -97.4% (active) | -97.5% (active) | -82.3% (active) | -98.5% (active) | -96.6% (active) | -92.5% (active) | -97.9% (active) | -92.8% (active) | -85.1% (active) | -94.2% (active) | -99.4% (active) | -97.7% (active) | -100% (active) | -100% (active) | -85.2% (active) | -81.2% (active)
CN1CCN(c2ccc(Nc3nc(NCCCNC(=O)c4ccc(Cl)cc4)c4sccc4n3)cc2)CC1 | 26.8% | 35.4% | 99.5% | 104% | 44.6% | 61.6% | 72.4% | 86% | 59.7% | 89.1% | 113% | 88.3% | 74.5% | 67.3% | 115% | 73.1% | 79.9% | 136% | 34.8%
COc1cc(Cn2c(C(F)(F)F)cc3c(Cl)ncnc32)ccn1 | -48.3% (active) | 69.7% | -60.9% (active) | -8.63% (active) | 12.7% | 29.3% | -20.4% (active) | 0.529% (active) | -100% (active) | 27.9% | -81.7% (active) | 73% | 51.3% | 68.3% | 97.1% | 74.8% | -57.6% (active) | 103% | -14.3% (active)
C=C[C@H]1[C@H](O[C@@H]2OC(CO)[C@@H](O)[C@H](O)C2OC(=O)c2c(O)cc(O)cc2-c2cccc(O)c2)OC=C2C(=O)OCC[C@H]21 (stereo partly drawn) | 93.7% | 108% | 93.2% | 97.2% | 104% | 103% | 100% | 98% | 99.3% | 102% | 106% | 93.8% | 102% | 89.3% | 102% | 105% | 93.9% | 106% | 106%
CC[C@@]1(O)C(=O)OCc2c1cc1n(c2=O)Cc2c-1nc1cc(F)c(C)c3c1c2[C@@H](N)CC3 | 5.44% (active) | -11.1% (active) | -26.1% (active) | 1.87% (active) | -42.1% (active) | 22.5% | -78.4% (active) | -78.1% (active) | -74.2% (active) | -15.7% (active) | -29.2% (active) | 15.4% | 1.83% (active) | -82.4% (active) | 6.02% (active) | -57.8% (active) | -22.9% (active) | -89.6% (active) | 13.4%
